From PubChem BioAssay (NCATS)
Records with an inconclusive call do not appear. Unmarked numbers belong to inactive results. The source made the active and inactive calls. Calls follow the shape of the full dose curve.
% is scaled to controls: 0 for no effect and ±100 for the full control effect.

Each compound was assayed against Atrial natriuretic peptide receptor 1 (Homo sapiens) (UniProt P16066) (assay: Natriuretic polypeptide receptor (hNpr1) antagonism - Pilot CMLD screen (AID 1347052)). Settings: HEK293 hNpr1 GloSensor cGMP luminescence, ANP-stimulated; series mostly up to 9.22 µM; activity change, negative = inhibition: at the top concentration.
Atrial natriuretic peptide receptor 1 (Homo sapiens), sequence (P16066 whole entry, looked up, the tested form may be a part): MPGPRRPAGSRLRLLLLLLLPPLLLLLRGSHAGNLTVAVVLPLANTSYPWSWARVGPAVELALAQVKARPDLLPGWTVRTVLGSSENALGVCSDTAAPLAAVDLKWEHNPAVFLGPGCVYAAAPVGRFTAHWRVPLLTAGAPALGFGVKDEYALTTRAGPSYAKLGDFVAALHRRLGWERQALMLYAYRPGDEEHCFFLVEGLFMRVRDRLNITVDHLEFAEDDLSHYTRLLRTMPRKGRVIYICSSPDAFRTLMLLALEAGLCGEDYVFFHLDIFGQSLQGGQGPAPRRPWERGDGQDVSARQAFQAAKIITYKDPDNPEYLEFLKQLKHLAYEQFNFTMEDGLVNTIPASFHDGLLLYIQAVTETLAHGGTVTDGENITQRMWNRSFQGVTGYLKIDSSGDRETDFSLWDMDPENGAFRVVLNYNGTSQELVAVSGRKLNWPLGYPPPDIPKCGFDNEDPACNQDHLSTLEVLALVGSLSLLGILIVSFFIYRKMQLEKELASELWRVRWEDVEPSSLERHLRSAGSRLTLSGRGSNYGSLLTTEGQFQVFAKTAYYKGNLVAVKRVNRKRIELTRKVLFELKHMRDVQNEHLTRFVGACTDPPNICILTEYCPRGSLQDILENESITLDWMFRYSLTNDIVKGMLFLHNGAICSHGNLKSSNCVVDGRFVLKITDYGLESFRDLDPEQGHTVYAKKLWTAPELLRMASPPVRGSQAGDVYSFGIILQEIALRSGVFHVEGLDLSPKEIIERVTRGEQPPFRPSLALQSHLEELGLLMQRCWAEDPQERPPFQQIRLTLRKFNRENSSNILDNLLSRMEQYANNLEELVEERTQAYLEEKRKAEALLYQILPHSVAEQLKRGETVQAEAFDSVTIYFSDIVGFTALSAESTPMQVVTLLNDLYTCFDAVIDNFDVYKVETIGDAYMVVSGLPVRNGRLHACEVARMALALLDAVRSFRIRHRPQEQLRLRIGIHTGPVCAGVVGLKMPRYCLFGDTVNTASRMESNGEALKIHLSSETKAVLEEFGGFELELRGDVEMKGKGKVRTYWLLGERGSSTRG
Protocol: In order to identify small molecular compounds that inhibit the hNpr1 receptor we developed a high-throughput assay to measure inhibition of the guanylate cyclase activity of the receptor. cGMP production was measured using a circular permutated Firefly luciferase (FLuc) enzyme functionally linked to the cGMP binding domain of human phosphodiesterase 5 (GloSensor technology pGS-40F, (Fan, F. et al. 2008). The cGMP-sensor was expressed in human embryonic kidney 293 (HEK-293) cells and FLuc activity was measured after stimulation with hNrp agonist peptide. hNrp agonists activates the receptor's associated guanylyl cyclase (GC) domain producing cGMP which then binds to the GloSensor resulting in FLuc activation, the enzymatic activity of which can be measured as bioluminescence with addition of luciferin substrate.
This assay was initially piloted by testing with a small library of specialty compounds.
PROTOCOL TABLES (as described by Inglese J, Shamu CE and Guy RK. 2007)
SEQUENCE No. (e.g., 1, 2, 3, etc.); […] (e.g., Cells, Incubation, Reagent, etc.); VALUE and DESCRIPTION.
1. Cells. Seed 1500 HEK293 cGMP-sensor cells expressing hNpr1 per well in 4uL into Greiner 1536-well white/solid bottom high base, tissue culture-treated plates.
2. Incubation. Incubate plated cells at 37C in 5% CO2, 95% RH overnight.
3. Reagent. Add 1uL per well GloSensor reagent from Promega (2% final concentration) or CO2 independent media vehicle control to respective columns of Greiner 1536-well plates.
4. Incubation. Incubate plated cells at room temperature for 2 h, protect from light.
5. Compounds. Library compounds and A-71915 control added at 23 nL per well, transferred by Pin Tool.
6. Incubation. Incubate plated cells for 30 min. at room temperature, protect from light.
7. Detector. GloSensor baseline pre-read luminescence measured using CCD-based camera (Viewlux).
8. Compound. Add 1uL of hNppA peptide to 0.1 nM final concentration to stimulate hNpr1 or CO2 independent media as vehicle control.
9. Incubation. Incubate treated cells at room temperature for 20 min., protect from light.
10. Detector. GloSensor post-hNppA luminescence measured using CCD-based camera (Viewlux).
NOTES (numbers refer to Sequence numbers above)
1. HEK293 cells expressing hNpr1 and GIP/pGS-40F grown to 85-95% confluence (48-72 h) in T175 culture flasks (CO2 independent media supplemented with 10% FBS, 1% Pen/Strep antibiotics and 1 ug/mL puromycin). Trypsinize and harvest cells from T175 culture flasks and filter through 40 um cell strainer. Cells counted with Invitrogen Countess (30,000,000 - 50,000,000 cells/flask). Cells diluted to a final concentration of 375 cells/uL in CO2 independent media and a Millipore multidrop used to dispense 1500 cells per well (4uL/well) into 13 1536-well Greiner White/Solid bottom, high base tissue-culture treated (TC) plates and one Aurora 1536-well Black/Clear bottom, low base, TC plate (for visual inspection of cell health throughout the duration of the assay).
2. Cells incubated overnight at ambient temperature, 24 h. at 37C in 95% RH incubator protected from light, covered with metal lid with gas-exchange holes.
3. Prepare GloSensor Reagent (Promega): Reconstitute GloSensor luciferase substrate by adding 8.2mL Hepes buffer to 250mg substrate, mix well, protect from light and stored at -80C. Prepare a fresh 12% GloSensor solution in CO2 independent supplemented plating media (see above). Mix well and store at ambient temperature, protected from light. 1uL 12% GloSensor Luciferase Reagent added (2% final concentration) to respective columns of 13 x 1536-well Greiner plate with BioRaptr, 1uL CO2 independent plating media added to respective columns as vehicle control with BioRaptr.
4. Cells incubated for 2 h. at ambient temperature, protected from light with metal lid with gas-exchange holes.
5. A-71915 stock solution prepared (10 mM in DMSO). […]
With `CC1(OC(=O)C2CCCC2)C(=O)C=C2C=C3CCCN3C=C2C1=O` (stereo not given) the “activity change, negative = inhibition” value was -3.56%.
For `O=C1CCCC2=C1[C@H]1O[C@](CCCCN3C(=O)c4ccccc4C3=O)(Cc3c1ccc1ccccc31)O2`, the “activity change, negative = inhibition” value was -0.856%.
`C=CCN1c2ccccc2[C@]23CCC(=O)N(CCCOC(C)C)C2=NC(C(=O)OC)=C(C(=O)OC)[C@H]13` was tested, and the “activity change, negative = inhibition” value was -0.66%.
For `COC(=O)CC=C[C@@H](C)[C@@H](C=NOC[C@@H](O)[C@H]1O[C@@H]2OC(C)(C)O[C@H]2[C@@H]1O)OC`, the “activity change, negative = inhibition” value was -2.22%.
`O=C1Nc2cccc(Br)c2[C@@]12O[C@H](COc1ccccc1)CC1=CCC[C@H]12` was tested, and the “activity change, negative = inhibition” value was -1.03%.
For `CCN1C(=O)NC(c2ccccc2)C(C(=O)OC)=C1C` (stereo not given), the “activity change, negative = inhibition” value was -1.69%.
For `O=C1[C@H]2[C@@H]3[C@@H](O)[C@H](O)CC(=NOCc4ccccc4)[C@@H]3CC[C@H]2C(=O)N1C1CCCCC1`, the “activity change, negative = inhibition” value was 10%.
In the case of `COC(=O)C12C[C@H](C)C3C(C)C(c4ccccc4C31)N2C(=O)C(F)(F)F` (stereo not given in full), the “activity change, negative = inhibition” value is reported as 0.278%.
`COC(=O)CCCC1=CC2=CC(=O)C(C)(OC(=O)c3cccs3)C(=O)C2=CN1C1CCCC1` (stereo not given) was tested, and the “activity change, negative = inhibition” value was 3.37%.
With `COC(=O)C1=C(C)N(CC2CC2)C(=O)NC1CCc1ccccc1` (stereo not given) the “activity change, negative = inhibition” value was -5.63%.
With `CC1(C)CC(=O)C2=C(C1)O[C@@]1(CCCCN3C(=O)c4ccccc4C3=O)Cc3cc(C#N)ccc3[C@H]2O1` the “activity change, negative = inhibition” value was 0.0332%.
`COC(=O)NC(c1ccccc1)C1(C(=O)OC)C(=O)Cc2ccccc21` (stereo not given) was tested, and the “activity change, negative = inhibition” value was 2.75%.
For `CC(C)=CCCC(C)=CCON=C1C[C@@H](O)[C@@H](O)[C@@H]2[C@H]3C(=O)N(C[C@@H]4CCCO4)C(=O)[C@@H]3CC[C@@H]12`, the “activity change, negative = inhibition” value was 9.58%.
`COC(=O)C1C[C@@]23C(=NN=C(SC)C2N(C)c2ccc(OC)cc23)N1C(C)=O` (stereo not given in full) was tested, and the “activity change, negative = inhibition” value was 2.67%.
For `COC[C@@H](O)[C@H]1OCc2ccccc2[C@@H]1C=Cc1ccccc1`, the “activity change, negative = inhibition” value was 1.86%.
For `CCN1C(=NCc2ccccc2)NC(c2cccc(C(F)(F)F)c2)C(C(=O)OC)=C1C` (stereo not given), the “activity change, negative = inhibition” value was -6.77%.
With `Cc1c(O)ccc2c1OCO2` the “activity change, negative = inhibition” value was 7.28%.
With `COC[C@H]1O[C@H](c2ccccc2)C=C[C@H]1OCc1cccc(Br)c1` the “activity change, negative = inhibition” value was 1.97%.
For `COc1ccc2c3c(c(=O)oc2c1)[C@H]1O[C@](CCCCN2C(=O)c4ccccc4C2=O)(Cc2cc(OC)c(OC)cc21)O3`, the “activity change, negative = inhibition” value was -0.657%.
With `COC(=O)[C@H](COC(C)(C)C)NC(=O)O[C@@H]1C(=O)c2cc(OC)ccc2O[C@H]1c1cccc(OC)c1` the “activity change, negative = inhibition” value was 0.306%.
With `Cc1noc(C)c1S(=O)(=O)N1CCc2nc(-c3ccccc3)c3c(c2C1)CO[C@@H](C)C3` the “activity change, negative = inhibition” value was -0.244%.
With `COCCN1C(=O)N[C@@H](CCc2ccccc2)[C@H](C(=O)OC)[C@H]1C` the “activity change, negative = inhibition” value was 2.49%.
`O=c1oc2ccccc2c2c1[C@H]1O[C@](c3ccsc3)(Cc3ccccc31)O2` was tested, and the “activity change, negative = inhibition” value was 7.73%.
With `CC(=O)OC[C@H]1O[C@H](c2cc(C)cc(C)c2)C=C[C@H]1OC(C)=O` the “activity change, negative = inhibition” value was -5.09%.
With `CC(=O)OC[C@H]1O[C@@H](ON=CC[C@@H]2C=C[C@@H](OC(C)=O)[C@@H](COC(C)=O)O2)[C@@H](OC(C)=O)[C@@H](OC(C)=O)[C@@H]1OC(C)=O` the “activity change, negative = inhibition” value was 6.45%.
In the case of `CCN1C(=O)[C@@H]2[C@H]3[C@H](O)[C@H](O)CC(=NOC[C@@H](O)[C@H]4O[C@@H]5OC(C)(C)O[C@H]5[C@@H]4O)[C@@H]3CC[C@H]2C1=O`, the “activity change, negative = inhibition” value is reported as 15.1%.
With `CC(CCC(=O)OC[C@H]1O[C@H](C#Cc2ccccc2)C=C[C@H]1Oc1ccc(C)cc1)=NO[C@H](C)c1cn([C@@H]2COC[C@@H]2O)nn1` the “activity change, negative = inhibition” value was 0.386%.
For `CCOC(=O)CN1C(=O)[C@]2(O[C@H](C)CC3=CCCC32)c2c(Br)cccc21` (stereo not given in full), the “activity change, negative = inhibition” value was 10.2%.
In the case of `CCN1C(=S)NC(c2cccc(C(F)(F)F)c2)C(C(=O)OC)=C1C` (stereo not given), the “activity change, negative = inhibition” value is reported as -2.34%.
With `COC(=O)c1cc(C(=O)OC)n2c(C)cc3ccccc3c12` the “activity change, negative = inhibition” value was 3.18%.
`CCOC(=O)C1=NO[C@@]2(C=C(Br)C(=O)[C@H]3O[C@H]32)C1` was tested, and the “activity change, negative = inhibition” value was -0.508%.
With `CC1=C[C@@H](C)OC2(C1)C(=O)N(Cc1ccc(Br)cc1)c1cccc(Br)c12` (stereo not given in full) the “activity change, negative = inhibition” value was -4.86%.
For `CCN1C(=NCC(C)C)N[C@@H](CCc2ccccc2)[C@H](C(=O)OC)[C@H]1C`, the “activity change, negative = inhibition” value was -4.46%.
With `O=C1OCCC=C1C(O)CCc1ccccc1` (stereo not given) the “activity change, negative = inhibition” value was 2.16%.
With `CCCCC1=CC2=C(c3ccco3)C(=O)C(C)(OC(=O)c3ccc(OC)cc3)C(=O)C2=CN1CCCN(CC)CC` (stereo not given) the “activity change, negative = inhibition” value was -0.0086%.
In the case of `CCCCCCCC1=Cc2ccccc2C(CC(C)=O)N1C(=O)OC` (stereo not given), the Potency is reported as “inactive”.
In the case of `COC(=O)C1=C(C)N(Cc2ccccc2)C(=S)NC1c1ccccc1` (stereo not given), the “activity change, negative = inhibition” value is reported as -2.46%.
`C=CCC12OC3(OC)CC1[C@H](C)[C@@H](c1ccccc1)C2[C@@]3(C)O` (stereo not given in full) was tested, and the “activity change, negative = inhibition” value was 2.42%.
`COc1ccc2c(c1)O[C@H](c1ccc3c(c1)OCO3)[C@@H](OC(=O)NCCOc1ccccc1)C2=O` was tested, and the “activity change, negative = inhibition” value was 0.995%.
For `C=CCN1C(=O)CC[C@@]23C1=NC(C(=O)OC)=C(C(=O)OC)[C@@H]2N(CC#CC)c1ccccc13`, the “activity change, negative = inhibition” value was -10.8%.
